Results from the supplement of paper PMC4466236.
Whole data set: some 33,000 sequences, median “E-score (dimensionless, -0.5 to 0.5)” near -0.058, cut for the highest 2% near 0.35. This excerpt belongs to a sample that is enriched for the highest values.

Test system: MvaT
Assay: PBM 8-mer E-score (mean of HK and ME arrays) (E-score (dimensionless, -0.5 to 0.5)); higher = stronger relative binding preference
Method: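 Protein binding microarray: GST-tagged full-length MvaT (P. aeruginosa PAO1) bound to two universal double-stranded 60-mer arrays (ME and HK), each with a constant 25-mer primer and a variable 35-mer region covering all 8-mers. The 8-mer E-score (rank-based, range -0.5 to 0.5, >0.45 = specific binding) is the mean of the two arrays.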

Sequence	PBM 8-mer E-score
AGATTGAC	-0.15
CCTAATAC	0.104
CTCTATAA	0.081
CGATATAG	0.196
GCAAGTTA	0.34
ATAAGTGC	0.178
CTGTTACA	0.111
AGCGGGAT	-0.138
AATTCACA	0.206
CACATACA	0.242
TACTTAAA	0.302
GTATTTCA	0.223
GTCGAGAA	-0.0478
AATTAGTA	0.384
GGATAAGA	0.0379
AGAATAAC	0.232
ATTTTTCC	0.0867
ACTTGGAC	0.0426
CTGGCATC	-0.181
ATAAATCA	0.295
ACGGTAAT	0.18
GGCGATAA	0.137
AATACTAC	0.271
AAGTAATA	0.379
AATACAGC	0.247

Sequence	PBM 8-mer E-score
GTAATTAA	0.343
CTCATAAA	0.0815
AGTATAAA	0.381
ATTAAAAT	0.29
AACGCTTA	0.0532
GTTAAGTA	0.203
TAGAAAAA	0.0922
CAAGAAAA	-0.021
GGCGTGGA	-0.173
GAGACCAC	-0.107
ATTTATTG	0.379
TAGGGCAA	-0.0392
CTCGTAAG	-0.0264
GCAGTATA	0.287
TAAAAATA	0.3
ATTTAATG	0.376
CATACAAA	0.206
GTAGTTTA	0.297
AAAGTATG	0.216
ATTATATC	0.444
GACTAATA	0.297
GCCGCTCA	-0.105
GTCAATTA	0.164
AGAGATGC	-0.101
GATATTCC	0.229

Sequence	PBM 8-mer E-score
GTAATGAC	-0.00906
CTCATTAA	0.196
ATATTTGG	0.177
GTATTCTA	0.112
CGCGCATA	0.113
ATTAATAC	0.41
GTATATTA	0.438
ATGCGTCC	-0.205
ACGTATTG	0.183
GTAAGCGA	0.0773
ACACCCCC	-0.251
CAATTTGG	0.0733
TGCAGGCA	-0.0892
CATCTCCG	-0.186
AACTCTTA	0.21
CAGTTATC	0.131
TAATAGTA	0.362
CTTAATGA	0.0908
GAGACATC	-0.0544
AACTATGT	0.258
CAATTATA	0.414
GACCACCC	-0.296
GTAATACA	0.295
GAGATTAA	0.232
AGACCTCG	-0.132

Sequence	PBM 8-mer E-score
AACGTTTG	0.0612
ACTATTTA	0.345
AGCGTCGC	-0.197
GAGAATTA	0.23
CTTGCCCA	-0.191
GATAAGGA	-0.0851
GATATGAA	0.156
GCCTACGA	-0.271
ACTAGTAG	0.0918
ACTATATC	0.268
ACCCAAAC	0.192
GCACCGCC	-0.175
CCTATAAG	0.0158
GCTTTAAA	0.249
GCTTAACA	0.0832
AATTCGAC	-0.053
ATACATCA	0.192
AATATACG	0.331
AGTATATA	0.446
AAAATATA	0.43
CGTTAACA	0.114
ATTAATAG	0.426
AAGTTACT	0.339
TGTTATAA	0.437
GTATAGAA	0.0668

Sequence	PBM 8-mer E-score
ATAATTTG	0.298
CATTTTCG	0.126
ATATTTTA	0.43
GTTGGCCA	-0.0756
AATTAATC	0.366
AAAACGTA	0.142
ATAATCTA	0.344
GAATAAGA	0.201
AAATTAAG	0.361
AACGCTGC	0.0312
AAGTATAC	0.338
CGTTAAAA	0.295
AAACTTAT	0.381
ACCATTAT	0.332
CCATCAAC	-0.145
ACTTATTC	0.229
GATAAATC	0.137
CCCCACTA	-0.172
CCTTTAAA	0.211
ATACCCAG	0.103
AACCATCA	-0.0905
CTATTAAG	0.17
AACTCGTC	0.0126
GATTTTAA	0.248
ATTAATTG	0.391

Sequence	PBM 8-mer E-score
CTAGTTTA	0.306
AAATGTAC	0.14
AATGTGAG	0.0855
TAATATTA	0.474
AACTTAAC	0.323
GTAGGGCA	-0.179
GCATTAAC	0.114
TAATAGAA	0.254
AAAACTTA	0.386
AGGCGAGA	-0.0992
GCTAGGCA	-0.187
GCATCAGC	-0.135
CGATATAA	0.395
GCCACACC	-0.0459
TGAATTAA	0.376
GATAGTTA	0.311
ACAATTAT	0.378
AAGATATG	0.136
TAATACTA	0.37
CTAAAAAG	0.00374
TATTGTAA	0.379
AGATTAAT	0.379
AACTATAA	0.382
CTAAATCA	0.0639
TGGTTGAA	-0.0872

Sequence	PBM 8-mer E-score
AACTATAC	0.227
AACTATTC	0.255
AATATACC	0.324
ACGGAAGG	-0.218
GGATTATA	0.32
CCGAGACA	-0.0391
CATTATTA	0.432
ATATCGCA	0.208
AAGTTTAA	0.357
ATTCCGGA	0.138
CAGACGGA	-0.156
CTAATTCA	0.228
AGTTAAAA	0.37
ATGCTCTA	-0.124
CAGTTATG	0.189
GACCCTAC	-0.272
ACATTTAG	0.177
CAGTATAA	0.267
AACATCAT	0.171
AACGTAGT	0.000134
AAATAACG	0.331
GCGAGTCA	-0.112
ATCATATA	0.338
GTATTAAC	0.39
AACTGGTC	-0.0685

Sequence	PBM 8-mer E-score
GCAAATAA	0.325
GAAGGAGA	-0.255
GCGCGTAC	-0.156
AATAACGA	0.326
AAAGAGTC	0.0357
ACTTTAAA	0.404
CCTATATA	0.35
ACATATAC	0.287
CAAAAATA	0.287
ATATCGTA	0.207
GTAAATAC	0.228
AGATTATG	0.189
TTGTACAA	0.161
AATCCGCC	-0.0734
AATATTAC	0.372
CATAATAC	0.327
AATTAAGC	0.328
AATTAAAC	0.382
CATAAGAA	0.126
ATCTATAG	0.146
ATCAGTGA	-0.0827
ATACTGGG	0.00507
AGTACCGC	-0.108
CCTGTCCG	-0.203
AACATAAC	0.245

Sequence	PBM 8-mer E-score
CTGATGCC	-0.231
ATAATAGG	0.291
GCATTGGA	-0.0184
AAATTATC	0.318
CAACGGCG	-0.221
ATAAAAAG	0.348
AAATTAAA	0.399
GCTCTTGA	-0.154
GATCAATA	0.152
ATATAAAT	0.45
CCAAATTA	0.228
TTAATGAA	0.393
AGAATTAA	0.301
AGGTGGGC	-0.177
ATTAATCG	0.336
GGATACGA	0.0766
AACTATAT	0.349
ACTTATTG	0.29
ATGTTATA	0.442
